Records with an inconclusive call do not appear. Active and inactive are the calls of the source. Rule for the calls, unless noted: active = hit-call score of the fitted dose curve at least 0.9, where 1 is the maximum; inactive = score below 0.9.
Experiments:
[1] = CCTE_Harrill_HTTr_Viability_MCF7: CCTE's 6-hour Cell Viability Assessment for the High-Throughput Transcriptomics (HTTr) Platform, in MCF-7 cells cultured in DMEM + 10% fetal bovine serum, Harrill Lab (AID 2284010)
Outline: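 Read-out is propidium iodide gain of signal by high-content imaging, reflecting membrane integrity loss. Measurements are taken 6 h after dosing, eight concentrations per chemical, with DMSO serving as baseline for bidirectional curve fitting.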

[2] = CCTE_Harrill_HTTr_Apoptosis_MCF7: CCTE's 6-hour Apoptosis Assessment for the High-Throughput Transcriptomics (HTTr) Platform, in MCF-7 cells cultured in DMEM + 10% fetal bovine serum, Harrill Lab (AID 2284011)
Outline: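 Apoptosis in MCF-7 cells grown in DMEM with 10% fetal bovine serum was scored after a six hour exposure by high content imaging of caspase-3/7 activation (CellEvent Caspase 3/7 Green), with DMSO serving as negative control and baseline.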

[3] = CCTE_Harrill_HTTr_CellCount_MCF7: CCTE's Cell Proliferation Assessment for the High-Throughput Transcriptomics (HTTr) Platform, Harrill Lab (AID 2284012; active = hit-call score of the fitted dose curve at least 0.9, where 1 is the maximum;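 note: cells exposed to compound for six hours; intended direction is loss of nuclei count meaning fewer cells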)
Outline: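 Cell count served as viability reporter: loss of Hoechst-stained nuclei, counted by high content imaging, marks decreased growth or survival. Exposure was 6 h in MCF-7 cells across eight concentrations, with DMSO as baseline.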

[4] = target: Ratio of Nucleoli Translocation and Cytoplasm, AR (gene 367) (UniProt P10275); assay: UPITT_HCI_U2OS_AR_TIF2_Nucleoli_Cytoplasm_Ratio_Agonist: University of Pittsburgh U2OS Androgen Receptor-Transcriptional Intermediary Factor 2 (AR-TIF2) Agonism High Content Imaging Assay for Ratio of Nucleoli Translocation and Cytoplasm (AID 2284000; active = hit-call score of the fitted dose curve at least 0.9, where 1 is the maximum;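 note: hits raise the red nucleolar to cytoplasm ratio above vehicle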)
Chain of Ratio of Nucleoli Translocation and Cytoplasm, AR (gene 367) (P10275 whole entry, looked up): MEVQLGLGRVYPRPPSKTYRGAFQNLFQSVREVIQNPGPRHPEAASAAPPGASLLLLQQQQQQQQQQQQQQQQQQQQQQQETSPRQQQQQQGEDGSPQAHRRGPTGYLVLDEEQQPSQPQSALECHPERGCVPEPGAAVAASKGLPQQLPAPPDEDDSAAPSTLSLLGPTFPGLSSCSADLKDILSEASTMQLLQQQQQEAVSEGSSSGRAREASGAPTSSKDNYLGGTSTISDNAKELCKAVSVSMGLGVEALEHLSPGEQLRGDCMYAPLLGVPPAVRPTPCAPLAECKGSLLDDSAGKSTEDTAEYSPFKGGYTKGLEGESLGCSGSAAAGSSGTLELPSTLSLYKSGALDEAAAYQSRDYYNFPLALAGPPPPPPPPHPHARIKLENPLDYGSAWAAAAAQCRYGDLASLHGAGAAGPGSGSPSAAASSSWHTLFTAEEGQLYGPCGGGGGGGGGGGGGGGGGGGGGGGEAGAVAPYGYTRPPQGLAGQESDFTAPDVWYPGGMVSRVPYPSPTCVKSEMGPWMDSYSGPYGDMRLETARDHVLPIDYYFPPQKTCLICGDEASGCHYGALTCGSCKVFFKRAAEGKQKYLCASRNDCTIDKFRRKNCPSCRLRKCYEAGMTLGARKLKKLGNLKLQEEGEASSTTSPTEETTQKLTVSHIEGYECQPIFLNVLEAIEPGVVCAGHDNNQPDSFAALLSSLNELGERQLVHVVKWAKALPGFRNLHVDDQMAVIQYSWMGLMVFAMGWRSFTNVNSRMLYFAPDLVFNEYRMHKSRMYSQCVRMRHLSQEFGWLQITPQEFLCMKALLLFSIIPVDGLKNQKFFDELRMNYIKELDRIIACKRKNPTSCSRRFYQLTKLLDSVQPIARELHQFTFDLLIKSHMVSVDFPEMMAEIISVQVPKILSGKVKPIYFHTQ
Outline: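 Human osteosarcoma U2OS line, AR-RFP plus TIF2-GFP; compounds 0.195–50 uM final, 0.5% DMSO. Readout: nucleolar/cytoplasmic RFP ratio by HCI, positive direction vs DMSO baseline.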

[5] = CCTE_Shafer_MEA_acute_spike_number: CCTE's Neural Acute Assay for Total Number of Spikes, Shafer Lab (AID 2284008);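 for AC50: curve fitted for decrease in spike count so AC50 reflects inhibitors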
Outline: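 Using an adaptive detector set to 8x rms noise, spikes were counted in 40-min windows before and after compound addition (0.03-40 uM) to rat cortical networks at 37 C; the well-level change from baseline was analysed relative to DMSO.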

[6] = CCTE_Shafer_MEA_acute_firing_rate_mean: CCTE's Neural Acute Assay for Mean Firing Rate, Shafer Lab (AID 2284009);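 note: analyzed for loss of signal so actives lower firing rate relative to DMSO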
Outline: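 Rat cortical neuron cultures matured to DIV 13 or 15, equilibrated 20 min at 37 C, then recorded 40 min for baseline. Compound (0.03-40 uM) added and a further 40 min recorded; percent change in mean firing rate calculated per well.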

[7] = CCTE_Shafer_MEA_acute_burst_number: CCTE's Neural Acute Assay for Single-Electrode Bursts, Shafer Lab (AID 2284013)
Outline: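 Percent change in single-electrode burst number per well, from 40-min recordings taken before and after adding compound (0.03-40 uM) to primary rat cortical neurons on MEA plates at DIV 13 or 15, 37 C.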

[8] = CCTE_Shafer_MEA_acute_burst_duration_mean: CCTE's Neural Acute Assay for Mean Burst Duration, Shafer Lab (AID 2284014);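 note: hits are decreases in mean burst duration relative to DMSO controls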
Outline: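 Rat cortical cultures, DIV 13/15; 40 min baseline, then 40 min with compound (0.03-40 uM), 37 C. Spikes: 300-5000 Hz band-pass, 8x rms threshold. Read-out: % change in mean single-electrode burst duration, DMSO-referenced, loss direction.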

[9] = CCTE_Shafer_MEA_acute_per_burst_spike_number_mean: CCTE's Neural Acute Assay for Average Number of Spikes Per Burst, Shafer Lab (AID 2284015);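 note: hits are decreases in mean spikes per burst versus baseline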
Outline: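 Read-out: percent change in mean spikes per burst, each well's post-exposure 40-min recording versus its own 40-min baseline. Rat cortical cultures, DIV 13 or 15, compounds 0.03-40 uM; DMSO is negative control, loss-of-signal fitting.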

[10] = CCTE_Shafer_MEA_acute_interburst_interval_mean: CCTE's Neural Acute Assay for Mean Interburst Interval, Shafer Lab (AID 2284016);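 note: percent change of mean interburst interval versus each well's own pre-dose baseline; curves fitted for decrease in interburst interval relative to DMSO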
Procedure: CCTE_Shafer_MEA_acute assay is conducted using Axion Biosystems 48 well microelectrode array (MEA) plates and Maestro recording system. Each well of the MEA plate contains a grid of 16 microelectrodes embedded in the culture surface. Electrically active cells, such as neurons, can be cultured over the electrodes, and electrical activity in these cells can be recorded extracellularly. The spontaneous firing of neurons is captured from each electrode on a microsecond timescale providing both temporally and spatially precise data. […] The CCTE_Shafer_MEA_acute assay uses primary cultures of rat cortical neurons. […] The recordings before and after chemical treatment are used to calculate a percent change in the mean inter-burst interval in each well.Data from the assay component CCTE_Shafer_MEA_acute_interburst_interval_mean was analyzed into 1 assay endpoint. This assay endpoint, CCTE_Shafer_MEA_acute_interburst_interval_mean, was analyzed in the negative analysis fitting direction relative to DMSO as the negative control and baseline of activity. […]
Spontaneous activity in the cortical cultures was recorded using an Axion Biosystems Maestro 768 channel amplifier and Axion Integrated Studios (AxIS) v1.8 (or later) software. […] Any electrodes with rms noise levels greater than 5 uV were grounded (e.g., no data were recorded). […]

C#C[C@]1(O)CC[C@H]2[C@@H]3CCc4cc(OC)ccc4[C@H]3CC[C@@]21C
outcome [1]: inactive
outcome [2]: inactive
outcome [3]: inactive

CCCCCCOC(=O)c1ccccc1O
outcome [4]: inactive
outcome [5]: inactive
outcome [6]: inactive
outcome [7]: inactive
outcome [8]: inactive
outcome [9]: inactive
outcome [10]: inactive

CC(Cc1ccc(O)c(O)c1)C(C)Cc1ccc(O)c(O)c1 (stereo not drawn)
outcome [1]: inactive
outcome [2]: inactive
outcome [3]: inactive

CCCCCCC(C)OC(=O)CCCCC(=O)OC(C)CCCCCC (stereo not drawn)
outcome [4]: inactive

OC[C@@H](O)[C@@H](O)[C@H](O)[C@@H](O)CO
outcome [1]: inactive
outcome [2]: inactive
outcome [3]: inactive

[Co]
outcome [4]: inactive

CCCCC(CC)COP(=O)(O)OCC(CC)CCCC (stereo not drawn)
AC50 [5]: 6.52 nM (active)
AC50 [6]: 6.51 nM (active)
AC50 [7]: 3 nM (active)
outcome [8]: inactive
outcome [9]: inactive
outcome [10]: inactive

CCCCCC=O
outcome [1]: inactive
outcome [2]: inactive

C1COCCN1
outcome [1]: inactive
outcome [2]: inactive

CCN(Cc1cccc(S(=O)(=O)O)c1)c1ccc(C(=C2C=CC(=[N+](CC)Cc3cccc(S(=O)(=O)O)c3)C=C2)c2ccc(O)cc2S(=O)(=O)[O-])cc1
outcome [1]: inactive
outcome [2]: inactive
outcome [3]: inactive

O=S(=O)(O)c1ccc2ccccc2c1
outcome [1]: inactive
outcome [2]: inactive

CC/C=C\CCOC(C)=O
outcome [1]: inactive
outcome [2]: inactive

Nc1ccc(S(=O)(=O)Nc2nccs2)cc1
outcome [1]: inactive
outcome [2]: inactive
outcome [3]: inactive

CN(C)Cc1ccccc1O
outcome [4]: inactive

CNC(=S)NC
outcome [1]: inactive
outcome [2]: inactive
outcome [3]: inactive

CC(CCl)OP(=O)(OC(C)CCl)OC(C)CCl (stereo not drawn)
outcome [1]: inactive
outcome [2]: inactive
outcome [3]: inactive

CCCCCCCOC(=O)c1ccccc1C(=O)OCCCCCCC
outcome [1]: inactive
outcome [2]: inactive
outcome [3]: inactive

Source: PubChem BioAssay (EPA / NIEHS)
